Assay outcomes: PubChem BioAssay, National Center for Advancing Translational Sciences (NCATS)
GLP-1R agonist: agonists of human GLP-1 receptor. HEK293 GLP-1R CRE-luciferase, luminescence, 4-6 h; cells express a hypersensitive GLP-1R form. Potency, µM (titrated, usually from 45.6 µM), hits mostly activators. hit rate 0.007% among 380,000
Target sequence (P43220 whole entry, looked up): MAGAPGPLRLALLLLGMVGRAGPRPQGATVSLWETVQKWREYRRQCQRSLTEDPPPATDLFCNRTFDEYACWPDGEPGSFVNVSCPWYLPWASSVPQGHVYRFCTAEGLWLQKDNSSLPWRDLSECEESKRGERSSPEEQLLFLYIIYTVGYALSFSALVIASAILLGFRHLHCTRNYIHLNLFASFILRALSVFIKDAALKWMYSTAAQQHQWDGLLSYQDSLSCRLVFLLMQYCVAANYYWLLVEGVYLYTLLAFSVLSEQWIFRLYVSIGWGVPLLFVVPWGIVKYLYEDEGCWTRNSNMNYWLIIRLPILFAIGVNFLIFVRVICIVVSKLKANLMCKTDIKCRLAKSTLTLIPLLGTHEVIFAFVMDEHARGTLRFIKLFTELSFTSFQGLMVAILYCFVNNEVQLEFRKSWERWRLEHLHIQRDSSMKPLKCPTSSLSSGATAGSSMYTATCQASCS
LDHA inh: LDHA (human) enzyme inhibition. hit rate 0.15% among 480,000. AID 1347041. purified LDHA, NADH/diaphorase-resazurin fluorescence; hits give low values. activity change, % (values are at about 110 or 230 µM). P00338; in the data active means activity change below about -30%; inconclusive means mostly about -25% to -30%
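Remaining NADH was detected by diaphorase (0.133 mg/mL) converting 37 µM resazurin to fluorescent resorufin, read at 0 and 20 minutes. The preceding 5-minute room-temperature reaction used 2 nM LDHA, 0.2 mM sodium pyruvate and 0.06 mM NADH at pH 7.4.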
p53 reactivator: restores transcriptional activity of mutant p53; H1299 p53-A138V BP100-luciferase reporter, luminescence, 24 h; Potency, µM (top dose mostly 92.2 µM), actives largely listed as activators; hit rate 0.063% among 320,000; further: nearly all actives have a fitted effect of over 45% in size
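H1299 (p53-null), stable ts p53-A138V + BP100-Luc; 1000 cells/well, Opti-MEM/10% FBS; cpd 4 pt, 1:5; 24 h, 37 deg C, 5% CO2; detection reagent 10 min RT; luminescence.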
ClpP mod: qHTS Assay for Activators of ClpP; AID 651965, 2013; Potency, µM (top dose mostly 57.5 µM); ATP-dependent Clp protease proteolytic subunit (Bacillus subtilis (strain 168)), P80244; hit rate 1.9% among 340,000; purified B. subtilis ClpP, FRET peptide cleavage, 20 min; active means well fitted falling curve with a large enough effect; inconclusive means small, poorly fitted or top-dose-only effect; inactive means no such curve, though single readings can be large or run the other way; further: the source files actives as falling curves though it sought activators and does not explain the sign; nearly all actives have a fitted effect of over 65% in size
Target sequence (P80244 whole entry, looked up): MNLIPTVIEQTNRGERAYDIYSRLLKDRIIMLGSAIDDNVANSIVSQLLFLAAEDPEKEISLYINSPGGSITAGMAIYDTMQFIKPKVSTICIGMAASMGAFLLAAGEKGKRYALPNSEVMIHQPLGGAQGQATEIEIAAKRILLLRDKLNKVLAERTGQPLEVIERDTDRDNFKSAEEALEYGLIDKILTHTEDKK
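Buffer: 100 mM Tris/HCl pH8, 100 mM KCl, 0.05% low protease BSA, 2.5% glycerol, 0.01% Tween-20. ClpP 10 microg/mL final; 20 min RT; delta FRET normalized to ADEP and DMSO controls.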
GLP-1R inv ag: acts as inverse agonist at human GLP-1 receptor; P43220; HEK293 GLP-1R CRE-luciferase, luminescence, 24 h; GLP-1R form is constitutively active; Potency, µM (highest dose often 38.3 µM), actives largely listed as inhibitors; hit rate 1.6% among 410,000; AID 624417; further: nearly all actives have a fitted effect of over 55% in size
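Using stably transfected HEK293 (constitutively active GLP-1R, cAMP-luciferase reporter), compounds were incubated 24 hr and luciferase measured by luminescence.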
GLP1R cytotox: cytotoxicity counter-screen for GLP-1 receptor inverse agonists; HEK293 cAMP-luciferase reporter cells, luminescence, 24 h; Potency, µM (titrated, usually from 38.3 µM), actives largely listed as inhibitors; hit rate 0.13% among 410,000;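 further: loss of luciferase light is scored as toxicity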
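To flag toxic compounds, the library was rerun on cells for 24 hr at 37 deg C and 5% CO2. Viability-linked luminescence was captured 12 min after adding luciferase detection reagent.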
Numbers stand for hits; – = inactive; ? = inconclusive; · = no result given; [ ] = another dose, or the depositor's remark. This is a sample that favours compounds with a hit; in the whole collection about 2.9% have one here. Unless noted, the call rests on the fitted dose curve; in most records, active means well fitted curve in the direction sought with a large enough effect; inconclusive means small, poorly fitted or top-dose-only effect, or another doubt; inactive means no such curve, though single readings can be large; an effect the other way counts as inactive or inconclusive.

SMILES | GLP-1R agonist | LDHA inh | p53 reactivator | ClpP mod | GLP-1R inv ag | GLP1R cytotox
Cc1cc(C)nc(NC(=O)c2cc(-c3ccc(C)s3)nc3ccccc23)c1 | – | – | – | 16µM | ? | –
COc1cc2c(cc1OC)CN(CCC(=O)c1ccc(Br)cc1)CC2 | – | – | – | · | – | –
O=C(Nc1ccccc1)N(CCCN1CCOCC1)Cc1cc2cc3c(cc2[nH]c1=O)OCCO3 | – | – | – | 31.6µM | – | –
COc1ccc(OCC(O)CNC(C)c2ccccc2)cc1 (configuration not stated) | – | – | – | – | – | –
COc1cccc(CNc2nc(NC(C)C)nc3ccsc23)c1OC | – | – | · | – | 11µM | ?
Cc1cc2n(n1)C(c1ccccc1Cl)Nc1ccccc1-2 (configuration not stated) | – | – | – | ? | – | –
Cc1nc(N2CCCCC2)sc1C(=O)c1ccc(SCCO)c([N+](=O)[O-])c1 | – | – | ? | · | ? | ?
C/C(=N\NC(=O)NC1CCCCC1)c1ccc(Cl)s1 | – | – | – | – | – | –
C[C@H](CO)N1C[C@H](C)[C@@H](CN(C)S(=O)(=O)c2ccc(F)cc2)Oc2c(NC(=O)Nc3ccc(C(F)(F)F)cc3)cccc2C1=O | – | – | – | – | ? | –
Cc1c(C(=O)N2CCN(Cc3ccc4c(c3)OCO4)CC2)sc2ncnc(N3CCN(c4ccccc4)CC3)c12 | – | – | – | – | – | –
CCNC(=S)N1CCC(C(O)(c2ccccc2)c2ccccc2)CC1 | – | – | – | · | – | –
CN(C)CCCN1c2ccccc2Sc2ccc(Cl)cc21 | – | – | – | – | ? | –
Cc1ccc(SCCN2CCN(C)CC2)cc1 | – | – | · | · | – | –
CCSc1nnc(-c2cccs2)o1 | – | – | ? | 28µM | – | –
O=C(N/N=C/c1ccco1)c1cccc(N2CCCC2=O)c1 | – | – | ? | 28µM | – | –[1.53 µM]
O=C(Nc1ccc(Cl)cc1)C1CCN(c2nc3ccccc3n3cccc23)CC1 | · | – | · | 28µM | – | –
COc1ccc(C(=O)Nc2nnc(SCc3cc(=O)c4cc(C)ccc4[nH]3)s2)cc1OC | · | – | · | – | – | –
O=C(CCc1ncc(-c2c(F)cccc2F)o1)NCC1(N2CCOCC2)CCCCC1 | · | – | · | · | · | ·
c1ccc(-n2ncc3c(NCc4ccccn4)ncnc32)cc1 | – | – | – | 12.6µM | – | –
CCCCCCC[C@@H](C/C=C/CCC(=O)N(C)C/C(=C/Cl)C/C(=C\C(=O)N1C[C@H](O)CC1=O)OC)OC | – | – | – | – | 11µM | –
O=C(C[n+]1ccc(Cl)c2ccc(Cl)cc21)c1ccc(F)cc1 | · | – | · | – | · | ·
CNc1cc(-c2ccc(CC#N)cc2)ncn1 | – | – | · | – | ? | –
COC(=O)c1ccc(NC(=O)CN(Cc2ccccc2)S(=O)(=O)c2ccc(C)cc2)cc1 | · | – | · | – | 10µM | –
CCOc1ccc(NC(=O)CCC(=O)O)cc1 | – | – | – | – | – | –
CCOC(=O)c1cc2c(=O)n3ccccc3nc2n(CCCOC)c1=NC(=O)C(C)(C)C | – | – | – | 28.2µM | – | –
SMILES | GLP-1R agonist | LDHA inh | p53 reactivator | ClpP mod | GLP-1R inv ag | GLP1R cytotox
CCN(CC)C(=O)c1ccc2nc(-c3ccccc3)c(-c3ccccc3)nc2c1 | – | – | – | 25.1µM | 5.01µM | –
O=C1[C@H]2[C@@H](c3ccc(C(F)(F)F)cc3)N[C@]3(CCCN(CC4CCCCC4)C3=O)[C@H]2C(=O)N1Cc1ccccc1 | – | – | · | – | ? | –
Cc1ccc(CCNC(=O)c2cc3c(-c4ccccc4F)nn(C)c3s2)cc1 | – | – | · | – | – | –
Cc1cc(C)cc(NC(=O)[C@H](Cc2c[nH]c3ccccc23)NC(=O)[C@@H]2Cc3ccccc3CN2)c1 | – | – | · | – | ? | –
Cc1c(C(=O)N(Cc2ccccc2)Cc2cccs2)cnn1-c1ccc(Cl)cc1 | – | – | – | · | 5.6µM | ?
O=C(Cn1c(=O)oc2cc(S(=O)(=O)N3CCCCC3)ccc21)NCc1ccc(F)cc1 | · | – | · | – | ? | –
O=C(NCCc1csc(-c2ccc(C(F)(F)F)cc2)n1)c1ccc(F)c(F)c1 | – | – | · | – | 10µM | –
CCOc1ccc(N(C)S(=O)(=O)c2ccc(C)c(C(=O)NCCc3ccc(OC)cc3)c2)cc1 | – | – | – | – | 10µM | –
COc1cc(NC(=O)CCN2CCN(C/C=C/c3ccccc3)CC2)cc(OC)c1 | – | – | – | – | 10µM | –
CC1(C)C(=O)N(OCc2ccccc2)C(C)(C)C(=O)N1OCc1ccccc1 | – | – | – | – | 10µM | –
COc1ccc(OCC(=O)Nc2ccc(S(=O)(=O)N(C)c3ccccc3)cc2)cc1 | – | – | · | – | ? | –
CC(C)c1onc(C(=O)N2CCN(C(c3ccccc3)c3ccccc3)CC2)c1[N+](=O)[O-] | – | – | – | – | 2.5µM | –
CCCCCC(=O)Nc1ccc2oc(-c3cccnc3)nc2c1 | – | – | – | 16µM | – | –
CC(=O)Nc1ccc(S(=O)(=O)N(C)CC(=O)OCC(=O)NNC(=O)c2ccccc2F)cc1 | – | – | – | 11.2µM | – | –
Clc1ccccc1CSc1nc2ccncc2[nH]1 | – | – | ? | – | – | –
NC(=O)N/N=C/c1ccc(Br)cc1 | · | – | · | · | · | ·
O=S(=O)(NCc1ccccc1)c1cccs1 | – | – | – | 14µM | – | –
Cc1ccc(-c2nn(-c3cccc(F)c3)cc2CN2CCN(c3ccccn3)CC2)o1 | – | – | – | – | 10µM | –
NC(=O)[C@@H]1CCCN1C(=O)c1ccc2nc(Cc3cccc(Cl)c3)oc2c1 | – | – | – | – | – | –
O=C(CN1CCCCCC1)Nc1ccc([N+](=O)[O-])cc1Cl | – | – | – | 10µM | ? | –
CC1(C)Oc2c(ccc(O)c2CN2CCOCC2)C2=C1CCCC2 | – | – | · | – | 7.1µM | –
CCCCOc1cccc(CNCCCOCC)c1 | · | – | · | · | · | ·
Cc1ccc(N2C(=O)N(CC(=O)Nc3cc(C)cc(C)c3)C(=O)C2C)cc1 (configuration not stated) | – | – | – | · | 4µM | –
COc1ccc(CN(C)CC(O)COc2ccccc2C(C)C)cc1OC (configuration not stated) | · | – | · | · | · | ·
